HT1080 IDH1KD tx = qHTS for induction of synthetic lethality in tumor cells producing 2HG: qHTS for the HT-1080-IDH1KD cell line | HT-1080 IDH1 knockdown viability, ATP luminescence, 48 h | Potency, µM (top dose mostly 46.1 µM), inactives show top-dose activity, negative = toxicity, usual class: cytotoxic | 360,000 tested, 2% active | AID 686971, 2013;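 further: potency means the concentration at half of the fitted maximal effect; 0% = DMSO wells and -100% = cell-free medium wells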
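CellTiter-Glo luminescence after 48 h compound exposure at 37 degrees C of IDH1-knockdown HT-1080 cells in 5% FBS RPMI. %Activity scaled between DMSO wells and cell-free media wells, with curves fitted and assigned curve classes.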
IL1B secr inh = qHTS for Inhibitors of Inflammasome Signaling: IL-1-beta AlphaLISA Primary Screen. activity change, % at 57.5 µM. AID 743279, 2014. 360,000 tested, 4.7% active. THP-1 LPS/ATP IL-1B secretion, AlphaLISA, 16 h; hits give low values; in the data active means activity change below about -50%; inconclusive means mostly about -30% to -49%
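THP-1 cells pretreated 1 hr with compounds (up to 57.5 uM final), then stimulated with LPS (250 ng/mL final) plus ATP (1.25 mM final); secreted IL-1B measured by AlphaLISA after 16 hr, decreased signal indicating inhibition.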
DT40 TDP1 CPT = qHTS for Inhibitors of human tyrosyl-DNA phosphodiesterase 1 (TDP1): qHTS in cells in presence of CPT; chicken DT40 Tdp1-/-;hTDP1 cells + 20 nM CPT, ATP luminescence, 48 h; Potency, µM (series often up to 46.2 µM), inactives show at the top dose activity change, negative = growth inhibition, actives largely listed as inhibitors; 420,000 tested, 12% active; further: potency means the concentration at half of the fitted maximal effect; nearly all actives have a fitted effect of over 55% in size
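Cell growth measured by CellTiter-Glo luminescence after a minimum 48 h, 37 C compound exposure with 20 nM CPT in Tdp1-knockout DT40 cells stably expressing hTDP1, seeded 400/well; qHTS titration format.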
HT1080NT lethal = qHTS for induction of synthetic lethality in tumor cells producing 2HG: qHTS for the HT-1080-NT fibrosarcoma cell line; HT-1080-NT fibrosarcoma viability, CellTiter-Glo ATP luminescence, 48 h; Potency, µM (top dose mostly 46.1 µM), for inactives: at the top dose activity, negative = less viability, hits mostly cytotoxic; 360,000 tested, 1.6% active; AID 686970, 2013;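 further: NT is the 2HG producing partner of a matched IDH1 knockdown line; potency means the concentration at half of the fitted maximal effect; 0% = DMSO-treated cells and -100% = media-only wells without cells; nearly all actives have a fitted effect of over 55% in size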
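HT-1080-NT fibrosarcoma cells (2HG-overproducing), 750 cells/well in RPMI with 5% FBS, dosed after 2 h and incubated 48 h at 37C. CellTiter-Glo luminescence normalized to DMSO and no-cell wells; concentration-response curves fitted and classed.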
DT40 TDP1 no CPT = qHTS for Inhibitors of human tyrosyl-DNA phosphodiesterase 1 (TDP1): qHTS in cells in absence of CPT. 420,000 tested, 15% active. Potency, µM (series often up to 46.2 µM), for inactives: top-dose activity change, negative = growth inhibition, hits mostly inhibitors. DT40 Tdp1-/- hTDP1 cells, no CPT, ATP luminescence, 48 h; further: potency means the concentration at half of the fitted maximal effect; nearly all actives have a fitted effect of over 55% in size
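Cells were dispensed at 400 per well, compounds added by pin tool, plates incubated ≥48 hr at 37 °C, then CellTiter-Glo added for 30 min at room temperature before luminescence reading. Line: DT40 Tdp1-/- complemented with hTDP1; camptothecin omitted.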
Active calls of the source: *; ? = inconclusive; . = not tested or not shown; [ ] = another dose, or the depositor's remark. Only some compounds are listed: those with a hit (about 19% of all), similar ones and a draw of the others. Unless noted, the call rests on the fitted dose curve; in most records, active means well fitted curve in the direction sought with a large enough effect; inconclusive means small, poorly fitted or top-dose-only effect, or another doubt; inactive means no such curve, though single readings can be large; an effect the other way counts as inactive or inconclusive. Unless noted, on the % scale 0 is the no-effect control and ±100 the full control effect.

SMILES | HT1080 IDH1KD tx | IL1B secr inh | DT40 TDP1 CPT | HT1080NT lethal | DT40 TDP1 no CPT
O=C(C1=C[C@@H](c2ccccc2)C[C@@H](OCc2ccc(CO)cc2)O1)N1CCCCCCC1 | -1.5% | -11.0 | ? | -0.8% | ?
O=C(COc1ccccc1)Nc1cccc2nsnc12 | 6.7% | 5.1 | 7.9% | 0.3% | -27.8%
COc1ccc(C(CCN2CCN(c3ccccc3)CC2)c2c(OC)cc(OC)c3c(-c4ccccc4)cc(=O)oc23)cc1 (stereo not drawn) | -2.2% | 4.2 | ? | -5.5% | ?
COCCNc1nc(NCc2cccc(OC)c2)c2sccc2n1 | -17.2% | -1.9 | 14.6µM* | -1.2% | 18.4µM*
COc1ccc(CCNC(=O)CSc2ccc3ccccc3c2)cc1OC | 2.3% | 2.3 | ? | 0.9% | ?
O=C(Nc1ccncc1)OCc1ccccc1 | -6.0% | -16.0 | ? | -14.3% | 20.6µM*
NNC(=O)c1[nH]c2ccccc2c1-c1ccccc1 | 1.3µM* | 23.6 | ? | ? | 14.6µM*
COc1ccc(-c2nc(-c3cccc(C)c3)nc(N3CCN(C)CC3)c2C#N)cc1 | -0.3% | -20.2 | 14.6µM* | 0.1% | 16.4µM*
COc1ccc(C)cc1NC(=O)NCc1ccc2c(c1)CCN2C(=O)c1ccccc1 | . | . | 23.1µM* | . | 20.6µM*
CCc1ccccc1NC(=O)CN(C)C(=O)CSc1nc2cc(Cl)ccc2s1 | 4.6% | -9.3 | 6.5% | 15.1% | -25.8%
COc1ccc(NC(=O)c2oc3ccc(S(=O)(=O)N(C)C4CCCCC4)cc3c2C)cc1Cl | . | . | 9.2µM* | . | 5.8µM*
COc1ccccc1CNc1nc2cc(-c3ccsc3)sc2c(=O)n1C | ? | 64.4 | ? | -26.8% | ?
c1ccc2c(c1)OCCOCCOCCOCCOCCOc1ccccc1OCCOCCOCCO2 | ? | -73.2* | 8.2µM* | ? | 14.6µM*
O=C(CNc1ccccc1)c1ccc([N+](=O)[O-])cc1 | 2.0% | 3.1 | 14.6µM* | 2.3% | 16.4µM*
C=C(c1nc2ccccc2s1)C1Cc2cccc3c2N(CCC3)C1 (stereo not drawn) | . | . | 0.0891µM* | . | 0.0891µM*
CCOc1ccc(-c2nnc3ccc(SCC(=O)Nc4nc5ccc(C)cc5s4)nn23)cc1 | 8.9% | 33.0 | ? | -0.6% | 25.9µM*
CC(C)c1onc(C(=O)Nc2ccc3c(c2)OCO3)c1[N+](=O)[O-] | 0.0% | -21.0 | ? | -4.2% | 18.4µM*
O=C(Nc1ccc(S(=O)(=O)N2CCCC2)cc1)c1cccs1 | 1.6% | -3.9 | -28.0% | -3.6% | -26.1%
Cc1ncc2c(c1CNC(=O)/C=C/c1cccs1)CCN(C(=O)c1ccc3c(c1)OCCO3)C2 | . | . | 8.4%[9.04 µM] | . | -2.7%
Cc1cc(=O)oc2cc(OCC3CC(c4ccc(Cl)cc4)=NO3)ccc12 (stereo not drawn) | 10.8% | 45.8 | 28.2µM* | 15.6% | ?
O=C(COc1ccccc1)Nc1cc(NC(=O)COc2ccccc2)cc(C(=O)O)c1 | -20.1% | 43.3 | ? | -16.5% | ?
Cc1ccc(N2C(=O)CC(C)CC2=O)cc1 | 10.8% | 20.8 | 5.1% | 10.8% | 4.0%
O=C(Cn1ncc2c(=O)oc3ccccc3c21)NCc1ccccc1Cl | . | . | 5.0% | . | -17.6%
COc1ccc(Br)cc1C(=O)Nc1ccccc1-c1ccccc1 | -24.0% | 41.8 | ? | ? | 29.1µM*
CCOc1ccc(NC(=O)c2ccc3c(c2)CCN3S(C)(=O)=O)cc1 | -0.7% | -25.7 | 0.9% | -1.7% | -13.0%
CC(C)CN(c1ccccc1)S(=O)(=O)c1nnc(NC(=O)C2CCCCC2)s1 | . | . | 5.17µM* | . | ?
CCC(C)Sc1ccc([C@H]2N[C@@](CC(C)C)(C(=O)OC)[C@H]3C(=O)N(CC)C(=O)[C@@H]23)cc1 (stereo partly drawn) | 7.4% | 0.0 | ? | 8.4% | ?
S=C(NC1CCCC1)N1CCOCC1 | 1.1% | 11.5 | 14.1% | -1.5% | 12.5%

Bioassay records from PubChem.
